Screening results as filed in PubChem.
Rows were chosen to be rich in hits. Some 14% of all compounds tested hit in one or more screens of this group.
HCV inh: inhibitors of hepatitis C virus infection; hit rate 3.4% among 340,000; AID 651820; Huh7.5.1 HCVcc-Cre infection, luciferase reporter, 44 h; Potency, µM (series often up to 41.8 µM), without a hit: top-dose activity change, negative = inhibition, actives largely listed as inhibitors; note: potency is the fitted concentration of half-maximal effect
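Infectious HCVcc-Cre (~0.5 moi) was added to cells just after compound, with cells seeded 4 h earlier at 1,000 per well. Luciferase activity after 44 h culture reported infection; substrate was incubated 15 min at room temperature before reading.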
Marburg entry inh: blocks Marburg virus binding to or entry into cells; Potency, µM (top dose mostly 37.8 µM), without a hit: at the highest dose activity change, negative = inhibition, actives largely listed as inhibitors; Marburg virus pseudotyped entry inhibition, cell reporter; hit rate 1.8% among 300,000; calls by dose curve; tested in HEK293 cells; note: potency is the fitted concentration of half-maximal effect
Pf growth 96h: inhibits malaria parasite growth, 96 h; Potency, µM (doses to about 28.7 µM), for inactives: at the highest dose activity change, negative = inhibition, actives largely listed as inhibitors; hit rate 6.9% among 320,000; P. falciparum luciferase reporter growth, 96 h; AID 504834; note: potency is the fitted concentration of half-maximal effect
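Cell-based qHTS: luciferase-tagged P. falciparum in erythrocytes (2% hematocrit, 0.05% parasitemia final) incubated with compounds for 96 hours, 37 C, 5% CO2; luciferase detection reagent then added and luminescence measured.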
HCMV inh: inhibitors of human cytomegalovirus | HFF cells, HCMV-luciferase reporter, 72 h; stronger effect = lower value | activity change, negative = inhibition, % at 57.5 µM | hit rate 4.5% among 410,000; in the data active = activity change below about -60%; inconclusive = no clear call, values can overlap the other calls; inactive = above about -39%
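Two-dose cell screen: HFF monolayers treated with compounds and infected with luciferase-expressing HCMV at 1 PFU/cell, 72 h at 37C, then lysed for luciferase measurement.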
LASV entry inh: inhibitors of Lassa virus binding or cell entry; AID 540256; hit rate 1.2% among 300,000; Potency, µM (highest dose often 37.9 µM), inactives show at the highest dose activity change, negative = inhibition, most hits filed as inhibitors; Lassa virus pseudotype entry inhibition, cell reporter; calls by dose curve; tested in HEK293 cells; note: potency is the fitted concentration of half-maximal effect; nearly all actives have a fitted effect of over 50% in size
Pf growth 48h: inhibits P. falciparum growth in the first generation, 48 h; P. falciparum luciferase growth in erythrocytes, 48 h; Potency, µM (titrated, usually from 28.7 µM), for inactives: at the highest dose activity change, negative = inhibition, actives largely listed as inhibitors; hit rate 5.9% among 310,000; AID 504832; note: potency is the fitted concentration of half-maximal effect
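Firefly luciferase activity from engineered P. falciparum reports growth; inhibitors lower the luminescent signal. Cultures contained 2% hematocrit erythrocytes at 0.1% final parasitemia.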
Starred values were filed as active, the others as inactive; [ ] = another dose, or the depositor's remark. Unless noted, calls come from the whole dose curve; as a rule, active = well fitted inhibition curve with a large enough effect; inconclusive = small, poorly fitted or top-dose-only effect, or another doubt; inactive = no such curve, though single readings can be large or run the other way. % is set by controls: 0 for no effect and ±100 for the full control effect.

`CCN1CCN(c2c(S(=O)(=O)c3ccc(OC)cc3)cnc3cc(OC)c(OC)cc23)CC1` gave Marburg entry inh inconclusive and HCMV inh -38.7.
`CCNC(=O)C1(C)CCN(C(=O)c2cc(F)ccc2C)C1` (centres undefined) gave HCMV inh 2.1.
O=C1NCC(c2ccccc2)C1C(=O)N/N=C/c1ccc(Cl)s1 (centres undefined) was read as HCV inh 2.3%, Marburg entry inh 2.0%[46.1 µM], Pf growth 96h 7.38µM*, HCMV inh 6.0, LASV entry inh 12.3%[46.1 µM] and Pf growth 48h -29.5%.
`COC(=O)[C@]12CCCCC=C1N(Cc1ccccc1)C(=O)[C@H](CC(=O)NCCCCc1ccccc1)C2` gave HCMV inh -2.9.
For COC(=O)c1sc2nc(CN3CCOCC3)nc(N3CCOCC3)c2c1C the results were HCV inh inconclusive, Marburg entry inh 17.3%[46.1 µM], Pf growth 96h 22.2%, HCMV inh 1.1, LASV entry inh 14.9% and Pf growth 48h 10.4µM*.
Screening COc1ccc(-c2cc(C(=O)Nc3cc(OC)cc(C(=O)Nc4cccc(C(F)(F)F)c4)c3)[nH]n2)cc1 returned HCV inh -6.8%, Pf growth 96h 1.31µM*, HCMV inh -28.3 and Pf growth 48h 1.85µM*.
`COc1cc2c(cc1NC(=S)Nc1cccc(C(F)(F)F)c1)oc1ccccc12` gave HCV inh 10µM*, Marburg entry inh -23.9%, HCMV inh -20.6, LASV entry inh -0.6% and Pf growth 48h inconclusive.
`O=C(CCCN1C(=O)/C(=C/c2ccccc2Cl)SC1=S)NNC(=O)c1ccc(Cl)cc1Cl` gave HCV inh -3.4%, Pf growth 96h 4.2%, HCMV inh -64.4* and Pf growth 48h inconclusive.
Screening Cc1ccc(-n2nnnc2Sc2ccc(S(=O)(=O)NCCN(C)C)cc2[N+](=O)[O-])cc1 returned HCV inh 10µM*, Marburg entry inh 9.2µM*, Pf growth 96h inconclusive, HCMV inh -100.0*, LASV entry inh inconclusive and Pf growth 48h inconclusive.
O=C(CSCC(=O)NC1CC1)Nc1ccccc1 was read as HCV inh -9.5%, Marburg entry inh -2.6%, Pf growth 96h -13.0%, HCMV inh 50.3, LASV entry inh 8.9% and Pf growth 48h 25.7%.
For CCOc1ccc(NC(=O)Cn2c(=O)oc3cc(S(=O)(=O)NC4CCCC4)ccc32)cc1 the results were Marburg entry inh -3.0%[46.1 µM] and HCMV inh 4.5.
`CCN1C(=O)[C@@H]2[C@@H](c3ccc(-c4ccc5c(c4)OCO5)c(OC)c3)N3CCC[C@@]3(C(=O)OC)[C@@H]2C1=O` gave HCV inh -2.0%, Pf growth 96h inconclusive, HCMV inh 14.8 and Pf growth 48h inconclusive.
Cc1cccc(C(=O)Nc2cccc(NC(=O)c3ccccc3)c2)c1 was read as HCV inh inconclusive, Marburg entry inh 28.4%, Pf growth 96h inconclusive, HCMV inh -5.4, LASV entry inh -20.6% and Pf growth 48h 50.6%.
Screening Cc1ccc2[nH]c(=O)c(CN(CCN3CCOCC3)C(=O)Nc3ccccc3F)cc2c1 returned HCV inh -0.7%, Marburg entry inh -0.3%, Pf growth 96h 7.1%[5.75 µM], HCMV inh 7.9, LASV entry inh 1.0% and Pf growth 48h inconclusive.
Screening C[C@@H]1C=C(C(=O)N2CCN(Cc3ccc4c(c3)OCO4)CC2)O[C@H](OCCCCO)C1 returned HCV inh -12.6%[8.37 µM], Pf growth 96h 28.8%, HCMV inh -8.2 and Pf growth 48h 3.9%.
For O=C(C(c1ccccc1)C(O)c1ccccc1)N1CCOCC1 (centres undefined) the results were HCV inh 3.4%, Marburg entry inh 0.5%[46.1 µM], HCMV inh 129.0 and LASV entry inh 15.3%[46.1 µM].
CCCC(=O)Nc1ccc(OC[C@@H](O)CNC(C)C)c(C(C)=O)c1 was read as Marburg entry inh 15.9%, Pf growth 96h -1.7%[12.8 µM] and Pf growth 48h 0.4%[12.8 µM].
For COC(=O)C1=C(c2ccc(OCc3ccccc3)cc2)C[C@@H]2CC[C@H]1N2C(=O)NCc1ccc(OC)c(OC)c1 the results were HCV inh 10µM*, Pf growth 96h inconclusive, HCMV inh -60.7* and Pf growth 48h inconclusive.
